Experiment [1] can be described thus: qHTS assay to identify aromatase inhibitors - cell viability counter screen (AID 743084).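 Note: cells stimulated with testosterone during compound exposure; nearly all actives have a fitted effect of over 55% in size.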
In experiment [2] the target is Aryl hydrocarbon receptor (Homo sapiens) (UniProt P35869). In words: qHTS assay to identify small molecule that activate the aryl hydrocarbon receptor (AhR) signaling pathway (AID 743085).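 For activation: HG2L7.5c1 human HepG2 liver cells with stably integrated DRE-driven firefly reporter; series mostly up to about 70 µM.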 Note: nearly all actives have a fitted effect of over 15% in size. Note: potency is the fitted concentration of half-maximal effect. Summed up: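 Stably transfected human liver carcinoma cells (HG2L7.5c1; 20 DRE-firefly luciferase) were incubated 5 h, dosed, and kept 24 h at 37C. Agonism was scored from increased luciferase luminescence.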
Chain of Aryl hydrocarbon receptor (Homo sapiens) (P35869 whole entry, looked up): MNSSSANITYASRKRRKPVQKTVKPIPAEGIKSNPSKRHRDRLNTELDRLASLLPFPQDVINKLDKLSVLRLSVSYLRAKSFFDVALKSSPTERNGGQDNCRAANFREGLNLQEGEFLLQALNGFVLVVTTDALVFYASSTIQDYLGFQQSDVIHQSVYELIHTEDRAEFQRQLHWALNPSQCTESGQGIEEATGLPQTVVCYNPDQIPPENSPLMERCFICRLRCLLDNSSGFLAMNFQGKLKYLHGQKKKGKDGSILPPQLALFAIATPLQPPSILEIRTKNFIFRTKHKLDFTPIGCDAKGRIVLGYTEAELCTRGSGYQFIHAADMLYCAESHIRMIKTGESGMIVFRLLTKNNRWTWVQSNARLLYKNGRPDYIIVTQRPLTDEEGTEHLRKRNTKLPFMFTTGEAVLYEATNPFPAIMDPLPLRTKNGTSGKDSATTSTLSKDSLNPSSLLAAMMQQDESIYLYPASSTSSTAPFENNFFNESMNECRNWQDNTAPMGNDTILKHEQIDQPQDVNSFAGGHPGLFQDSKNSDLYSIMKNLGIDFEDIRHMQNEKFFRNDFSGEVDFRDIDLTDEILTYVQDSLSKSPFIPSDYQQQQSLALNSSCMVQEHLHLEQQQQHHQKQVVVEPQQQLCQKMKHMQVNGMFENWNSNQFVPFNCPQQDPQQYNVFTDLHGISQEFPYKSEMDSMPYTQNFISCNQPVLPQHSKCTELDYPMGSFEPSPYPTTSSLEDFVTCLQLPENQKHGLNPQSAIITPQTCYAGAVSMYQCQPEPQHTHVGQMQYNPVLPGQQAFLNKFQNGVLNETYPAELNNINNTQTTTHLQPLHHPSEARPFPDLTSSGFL

The nature of experiment [3]: qHTS assay to identify small molecule that activate the aryl hydrocarbon receptor (AhR) signaling pathway - cell viability counter screen (AID 743086). Note: series mostly up to about 70 µM; nearly all actives have a fitted effect of over 45% in size. In short, it runs like this: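 Cytotoxicity counter screen: CellTiter-Fluor signal (30 min, 37 C) in 4000 HepG2 cells/well carrying the DRE-luciferase reporter, following 24 h compound exposure at 37 C.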
Experiment [4] concerns the target Peroxisome proliferator-activated receptor gamma (Homo sapiens) (UniProt P37231). In words: qHTS assay to identify small molecule agonists of the peroxisome proliferator-activated receptor gamma (PPARg) signaling pathway (AID 743094; active = well fitted activation curve with a large enough effect in the signal ratio in the repeat runs, not every such curve was filed as active; the % refers to the signal ratio). In short, it runs like this:
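Quantitative HTS agonist mode: stable HEK293H line with UAS-beta-lactamase reporter under PPARg control, 17 h compound exposure at 37C, fluorescence after 1 h FRET substrate loading at room temperature.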

The nature of experiment [5]: qHTS assay to identify small molecule antagonists of the peroxisome proliferator-activated receptor gamma (PPARg) signaling pathway - cell viability counter screen (AID 743194). Note: nearly all actives have a fitted effect of over 55% in size. The conditions noted are these: Potency: co-treated with 50 nM rosiglitazone. In short, it runs like this: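 Viability was measured as CellTiter-Glo luminescence in GeneBLAzer PPARg UAS-bla HEK293H cells. These cells had been exposed 17 h at 37 C to compounds together with rosiglitazone at 50 nM final, with the beta-lactamase readout taken in the same wells.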

Experiment [6] can be described thus: qHTS assay for small molecule agonists of the antioxidant response element (ARE) signaling pathway (AID 743202; active = well fitted activation curve with a large enough effect in the signal ratio in the repeat runs, not every such curve was filed as active; the % refers to the signal ratio; note: potency is the fitted concentration of half-maximal effect). In short, it runs like this: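 Quantitative high-throughput format in HepG2 cells bearing an integrated ARE-beta-lactamase reporter. Compound exposure lasted 16 h at 37 C, and fluorescence was read 2 h after adding LiveBLAzer B/G substrate at room temperature.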

Experiment [7] can be described thus: qHTS assay for small molecule agonists of the antioxidant response element (ARE) signaling pathway - cell viability counter screen (AID 743203; calls by dose curve; note: nearly all actives have a fitted effect of over 55% in size). In short, it runs like this: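 Seeded at 2,000 cells/well, ARE-bla HepG2 cells were incubated 5 hrs before compound addition. After 16 hrs of treatment at 37C with 5% CO2, CellTiter-Glo reagent was added and luminescence read 30 min later.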

Experiment [8] in a line: qHTS assay for small molecule activators of the heat shock response signaling pathway - cell viability counter screen (AID 743209). Note: nearly all actives have a fitted effect of over 50% in size. Summed up:
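First, HSE-bla HeLa cells were seeded at 1500 cells/well and kept overnight at 37 C. Next, compounds were pinned in and incubated 5 h. After the FRET substrate step, CellTiter-Glo was added and luminescence read 30 min later.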

Experiment [9] in a line: qHTS assay for small molecule activators of the heat shock response signaling pathway (AID 743210; active = well fitted activation curve with a large enough effect in the signal ratio in the repeat runs, with a control signal flat, not every such curve was filed as active; the % refers to the signal ratio;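 note: HeLa cells with beta-lactamase reporter driven by heat shock elements; series mostly up to about 63 µM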). Summed up:
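HeLa HSE-bla cells, overnight plating; cpd in DMSO 5 h, 37 C; LiveBLAzer B/G FRET substrate 2.5 h RT; fluorescence intensity read.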

A short description of experiment [10]: qHTS assay to identify small molecule agonists of the peroxisome proliferator-activated receptor delta (PPARd) signaling pathway - cell viability counter screen (AID 743211). Note: nearly all actives have a fitted effect of over 55% in size. Summed up:
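In the same wells used for beta-lactamase reporter measurement, cytotoxicity is scored by CellTiter-Glo. HEK293H PPARd-bla cells receive compound for 17 h at 37C following a 5 h settling period.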

Experiment [11] in a line: qHTS assay to identify small molecule antagonists of the peroxisome proliferator-activated receptor delta (PPARd) signaling pathway - cell viability counter screen (AID 743213). Note: nearly all actives have a fitted effect of over 50% in size. In short, it runs like this: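 CellTiter-Glo was added to PPARd-bla HEK293H wells following 17 h compound treatment in the presence of 300 nM L165041. Luminescence was recorded after 30 min at room temperature.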

The nature of experiment [12]: qHTS assay to identify small molecule agonists of the farnesoid-X-receptor (FXR) signaling pathway - cell viability counter screen (AID 743218). Note: nearly all actives have a fitted effect of over 45% in size. Summed up:
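Cytotoxicity counter-screen run in parallel, same wells: FXR-UAS-bla HEK 293T cells dosed 16 h at 37 C, viability read by CellTiter-Glo luminescence after 30 min at room temperature.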

Experiment [13] in a line: qHTS assay to identify small molecule antagonists of the farnesoid-X-receptor (FXR) signaling pathway - cell viability counter screen (AID 743221; active = well fitted cell-killing curve with a large enough effect in the repeat runs, not every such curve was filed as active; note: nearly all actives have a fitted effect of over 50% in size). Summed up:
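Here viability was scored by luminescence after CellTiter-Glo addition to wells already read for beta-lactamase. Prior treatment: compound plus CDCA (50 uM final), 16 h, 37 C, HEK 293T FXR-bla cells.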

In experiment [14] the target is Vitamin D3 receptor (Homo sapiens) (UniProt P11473). In words: qHTS assay to identify small molecule agonists of the vitamin D receptor (VDR) signaling pathway (AID 743222; calls by dose curve). In short, it runs like this:
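Quantitative HTS agonist-mode screen: compounds in DMSO were pin-transferred onto VDR-bla cells and incubated 16 h at 37C, 5% CO2. Reporter activity was detected with LiveBLAzer B/G FRET substrate after 2 h at room temperature.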

The target is the same in experiment [15]. In words: qHTS assay to identify small molecule antagonists of the vitamin D receptor (VDR) signaling pathway (AID 743223; active = well fitted inhibition curve with a large enough effect in the signal ratio in the repeat runs, not every such curve was filed as active; the % refers to the signal ratio). In short, it runs like this:
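Inhibition of agonist-driven VDR signalling is scored in VDR-bla cells: 3 nM final 1alpha,25-dihydroxyvitamin D3 plus compound, 16 h at 37C, then beta-lactamase detection by FRET substrate fluorescence after 2 h.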

In experiment [16] the target is Peroxisome proliferator-activated receptor gamma (Homo sapiens) (UniProt P37231). The experiment can be described thus: qHTS assay to identify small molecule antagonists of the peroxisome proliferator-activated receptor gamma (PPARg) signaling pathway (AID 743191; calls by dose curve; note: series mostly up to about 63 µM; nearly all actives have a fitted effect of over 30% in size). Summed up:
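Beta-lactamase reporter under UAS control in HEK293H PPARg-bla cells; compound treatment 17 h at 37C. Read-out: fluorescence intensity after 1 h room-temperature incubation with LiveBLAzer B/G FRET substrate.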

Experiment [17] has as its target Peroxisome proliferator-activated receptor delta (Homo sapiens) (UniProt Q03181). In words: qHTS assay to identify small molecule antagonists of the peroxisome proliferator-activated receptor delta (PPARd) signaling pathway (AID 743215; active = well fitted inhibition curve with a large enough effect in the signal ratio in the repeat runs, not every such curve was filed as active; the % refers to the signal ratio;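 note: cells stimulated with agonist L165041 at 300 nM final during compound exposure; series mostly up to about 62 µM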). Summed up: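 Inhibition of L165041-driven (300 nM final) PPARd signaling is scored in HEK293H UAS-bla cells. Exposure lasts 17 h at 37 C; beta-lactamase activity is then read by FRET substrate fluorescence after 2 h at room temperature.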

Experiment [18] has the same target. The experiment can be described thus: qHTS assay to identify small molecule agonists of the peroxisome proliferator-activated receptor delta (PPARd) signaling pathway (AID 743212; calls by dose curve). Summed up:
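HEK293H PPARd-bla cells; 5 h preincubation 37 C/5% CO2; compound (DMSO) 37 C; LiveBLAzer B/G FRET substrate 2 h RT; fluorescence intensity.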

Experiment [19] addresses Bile acid receptor (Homo sapiens) (UniProt Q96RI1). In words: qHTS assay to identify small molecule antagonists of the farnesoid-X-receptor (FXR) signaling pathway (AID 743217; active = well fitted inhibition curve with a large enough effect in the signal ratio in the repeat runs, not every such curve was filed as active; the % refers to the signal ratio). In short, it runs like this: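 Antagonist mode against 50 uM (final) chenodeoxycholic acid stimulation in FXR-bla HEK 293T cells, 16 h at 37 °C. Inhibition detected as reduced beta-lactamase activity via LiveBLAzer B/G FRET fluorescence after 2 h at room temperature.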

The target is the same in experiment [20]. The experiment can be described thus: qHTS assay to identify small molecule agonists of the farnesoid-X-receptor (FXR) signaling pathway (AID 743220; active = well fitted activation curve with a large enough effect in the signal ratio in the repeat runs, not every such curve was filed as active; the % refers to the signal ratio). Summed up: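 Beta-lactamase reporter under UAS control in GeneBLAzer FXR HEK 293T cells (5000/well) measured with LiveBLAzer FRET substrate after 2 h at room temperature. Compound exposure lasted 16 h at 37C.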

Results filed as inconclusive are left out. The source made the active and inactive calls. Unless noted, calls come from the whole dose curve; as a rule, active = well fitted curve in the direction sought with a large enough effect in the repeat runs; inconclusive = weak or mixed curves; inactive = no such curve, though single readings can be large; an effect the other way counts as inactive or inconclusive.

Chain of Peroxisome proliferator-activated receptor delta (Homo sapiens) (Q03181 whole entry, looked up): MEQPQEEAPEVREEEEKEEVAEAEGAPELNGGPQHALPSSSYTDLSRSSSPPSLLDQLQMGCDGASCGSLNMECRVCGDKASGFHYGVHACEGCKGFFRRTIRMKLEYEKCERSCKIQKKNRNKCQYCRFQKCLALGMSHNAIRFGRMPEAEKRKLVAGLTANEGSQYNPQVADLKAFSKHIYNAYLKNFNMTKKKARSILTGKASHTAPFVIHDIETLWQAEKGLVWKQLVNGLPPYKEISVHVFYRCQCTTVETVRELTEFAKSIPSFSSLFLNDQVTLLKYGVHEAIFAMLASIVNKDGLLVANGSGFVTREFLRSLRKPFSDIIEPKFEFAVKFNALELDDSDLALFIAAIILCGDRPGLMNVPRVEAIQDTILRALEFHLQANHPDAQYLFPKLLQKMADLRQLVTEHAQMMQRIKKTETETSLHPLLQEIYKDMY
Chain of Peroxisome proliferator-activated receptor gamma (Homo sapiens) (P37231 whole entry, looked up): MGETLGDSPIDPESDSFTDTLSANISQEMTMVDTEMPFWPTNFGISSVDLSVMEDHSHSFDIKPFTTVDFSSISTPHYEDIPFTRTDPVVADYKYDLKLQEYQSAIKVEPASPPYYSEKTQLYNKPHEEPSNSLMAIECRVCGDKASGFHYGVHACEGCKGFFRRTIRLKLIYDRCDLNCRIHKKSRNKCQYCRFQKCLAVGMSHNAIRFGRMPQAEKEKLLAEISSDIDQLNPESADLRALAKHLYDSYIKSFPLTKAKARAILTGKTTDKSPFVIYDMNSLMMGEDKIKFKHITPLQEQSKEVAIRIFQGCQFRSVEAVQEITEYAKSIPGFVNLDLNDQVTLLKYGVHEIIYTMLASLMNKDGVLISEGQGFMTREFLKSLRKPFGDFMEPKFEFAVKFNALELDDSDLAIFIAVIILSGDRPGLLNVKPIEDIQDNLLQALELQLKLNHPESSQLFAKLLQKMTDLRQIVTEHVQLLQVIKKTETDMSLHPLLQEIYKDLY
Chain of Bile acid receptor (Homo sapiens) (Q96RI1 whole entry, looked up): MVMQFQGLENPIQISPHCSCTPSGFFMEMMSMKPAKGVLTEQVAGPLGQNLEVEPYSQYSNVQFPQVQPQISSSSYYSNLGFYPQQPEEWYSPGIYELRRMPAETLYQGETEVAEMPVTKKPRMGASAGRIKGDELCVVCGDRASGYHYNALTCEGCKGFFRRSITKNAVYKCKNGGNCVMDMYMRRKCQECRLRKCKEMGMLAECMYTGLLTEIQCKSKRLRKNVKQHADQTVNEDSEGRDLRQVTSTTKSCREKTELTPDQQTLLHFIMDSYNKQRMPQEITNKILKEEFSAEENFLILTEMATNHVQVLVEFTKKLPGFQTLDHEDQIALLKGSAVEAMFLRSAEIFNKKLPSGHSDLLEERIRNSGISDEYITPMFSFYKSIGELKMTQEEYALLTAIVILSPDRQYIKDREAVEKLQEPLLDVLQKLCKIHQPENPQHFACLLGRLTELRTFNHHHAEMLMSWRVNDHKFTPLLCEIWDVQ
Chain of Vitamin D3 receptor (Homo sapiens) (P11473 whole entry, looked up): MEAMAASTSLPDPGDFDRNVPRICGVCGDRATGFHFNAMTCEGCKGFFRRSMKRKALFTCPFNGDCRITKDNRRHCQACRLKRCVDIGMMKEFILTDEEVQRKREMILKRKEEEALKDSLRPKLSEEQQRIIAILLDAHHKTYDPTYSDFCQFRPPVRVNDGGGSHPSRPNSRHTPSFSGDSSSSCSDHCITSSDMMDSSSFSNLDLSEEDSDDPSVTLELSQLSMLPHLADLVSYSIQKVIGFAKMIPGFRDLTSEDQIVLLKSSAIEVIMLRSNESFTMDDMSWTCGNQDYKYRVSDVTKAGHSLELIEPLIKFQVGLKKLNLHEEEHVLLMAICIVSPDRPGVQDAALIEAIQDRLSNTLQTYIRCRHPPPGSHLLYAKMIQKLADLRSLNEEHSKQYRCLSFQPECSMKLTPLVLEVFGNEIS

As to `ClCCCCCCCl`, the Potency result in [1], in experiment [2], in [3], in experiment [5], in experiment [6] and in [7] was “inactive” in each case. Also, the Potency result in experiment [8], in experiment [9], in [10], in [11], in experiment [12] and in experiment [13] was “inactive” in each case. Also, the outcome in experiment [4], in experiment [14] and in experiment [15] was inactive.

As to `CCOP(=S)(OCC)Oc1ccc(Cl)cc1Cl`, the Potency entry in experiment [1], in experiment [3], in [16], in experiment [7], in [8] and in [9] was “inactive” each time. The Potency result in [10], in experiment [11], in experiment [17], in experiment [12] and in experiment [13] was “inactive” throughout. For the same compound, the Potency in experiment [2] is 19.3 µM (active). For the same compound, the compound was classed as inactive in [4], in experiment [14] and in [15].

In the case of `COP(=O)(OC)O/C(C)=C/C(=O)N(C)C`, the Potency entry in experiment [1], in experiment [2], in experiment [3], in [16], in [6] and in [7] was “inactive” in each case. The Potency entry in experiment [8], in experiment [9], in experiment [10], in experiment [11] and in experiment [13] was “inactive” each time. Further, the compound was classed as inactive in [4], in experiment [14] and in experiment [15].

Consider `CCOC(=O)Nc1cccc(OC(=O)Nc2ccccc2)c1`, for which the Potency result in experiment [1], in [3], in experiment [5], in [6], in experiment [7] and in experiment [8] was “inactive” throughout. Also, the Potency entry in experiment [9], in [10], in [11], in [17], in experiment [12] and in experiment [13] was “inactive” in each case. Further, the Potency in experiment [2] was 54.5 µM (active). For the same compound, the call in experiment [4], in experiment [18] and in experiment [15] was inactive.

`CCCC[N+](=O)[O-]`: the Potency entry in experiment [1], in experiment [2], in experiment [3], in [5], in [6] and in experiment [7] was “inactive” each time. Further, the Potency result in [8], in experiment [9], in experiment [10], in experiment [11], in [12] and in experiment [13] was “inactive” each time. Further, the call in experiment [4], in experiment [19], in experiment [20], in [14] and in experiment [15] was inactive.

As for `CC#Cc1cc(C)nc(Nc2ccccc2)n1`, the Potency result in experiment [1], in experiment [3], in [5], in experiment [7], in [8] and in experiment [9] was “inactive” in each case. Also, the Potency result in [10], in [17] and in experiment [13] was “inactive” throughout. Moreover, the Potency in experiment [2] is 30.6 µM (active); in experiment [6], 34.3 µM (active). In addition, the call in experiment [4], in experiment [18], in experiment [14] and in [15] was inactive.

For the compound `C=CC(=O)OCCN(C)C`, the Potency entry in [1], in [2], in [3], in [5], in [6] and in [7] was “inactive” throughout. Besides, the Potency entry in [8], in experiment [9], in experiment [10], in experiment [17], in [12] and in [13] was “inactive” throughout. The result in [4], in experiment [18] and in [14] was inactive.

On to `BrCC1CO1` (stereo unspecified), for which the Potency entry in experiment [1], in experiment [2], in experiment [3], in experiment [5], in experiment [6] and in experiment [7] was “inactive” each time. Besides, the Potency entry in experiment [8], in experiment [9], in experiment [10], in [11], in experiment [17] and in [13] was “inactive” throughout. The outcome in experiment [4], in [18], in experiment [19], in [20], in [14] and in [15] was inactive.

As to `O=c1[nH]c2ccccc2o1`, the Potency entry in experiment [1], in experiment [2], in [3], in [5], in [6] and in [7] was “inactive” throughout. Also, the Potency entry in experiment [8], in experiment [9], in experiment [10], in [11], in experiment [17] and in [12] was “inactive” each time. Besides, the Potency entry in experiment [13] was “inactive”. Also, the compound was classed as inactive in experiment [4], in experiment [18] and in experiment [14].

The record behind these values is PubChem BioAssay (Tox21).
